Compounds with a hit are over-represented: about 10% of the library has one in this group of screens.
HP1b binding inh: inhibitors of HP1-beta chromodomain binding to methylated histone tails. AlphaScreen HP1-beta / biotin-H3K9me3 peptide binding. 0.56% of 390,000 active. Potency, µM (doses to about 114 µM), inactives show at the highest dose activity change, negative = inhibition, usual class: inhibitors; also: potency is read from the fitted curve at half-maximal effect; nearly all actives have a fitted effect of over 70% in size
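AlphaScreen: HP1-beta (50 nM) preformed 30 min with biotin-H3(1-18)K9me3 peptide (50 nM) in PBS pH 7.4, 0.01% Tween-20. Compound added for 30 min at RT, then streptavidin donor/nickel chelate acceptor beads (10 ug/mL) for 30 min.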
CtBP-E1A inh: blocks the CtBP interaction with E1A; 0.49% of 340,000 active; AlphaScreen GST-E1A/His-CtBP binding, 1536-well; hits give low values; activity change, % (test concentration not listed); AID 651724; in the data active = activity change below about -65%; inconclusive = mostly about -30% to -63%; also: % is scaled to controls: 0 for no effect and ±100 for the full control effect
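GST-E1A and His-tagged CtBP (125 nM each as 5X stock) were preincubated with pin-transferred compound for 2 h at 37 °C in the dark, then glutathione donor and nickel acceptor beads were added for 1 h before AlphaScreen reading.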
JMJD2A Tudor inh: blocks the human JMJD2A Tudor domain; O75164; AlphaScreen JMJD2A-Tudor / H3K4me3 peptide binding; Potency, µM (series often up to 114 µM), for the others: at the top dose activity change, negative = inhibition, hits mostly inhibitors; 4.4% of 390,000 active; AID 504339; also: potency is read from the fitted curve at half-maximal effect; % is scaled to controls: 0 for no effect and ±100 for the full control effect; nearly all actives have a fitted effect of over 50% in size
Six1-Eya2 inh: Six1/Eya2 interaction inhibition; 0.56% of 360,000 active; Q15475+O00167; activity change, % (no concentration beside the values); AlphaScreen GST-Six1/His-Eya2 binding, biochemical; hits give low values; AID 651725; in the data active = activity change below about -65%; inconclusive = mostly about -30% to -63%; also: % is scaled to controls: 0 for no effect and ±100 for the full control effect
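Compounds are tested against tagged Six1 and Eya2 proteins bridged by glutathione donor and nickel acceptor beads; after a one-hour incubation at 37 °C without light, AlphaScreen emission is recorded.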
G9a block: G9a (human) methyltransferase inhibition; Q96KQ7; G9a H3K9 monomethylation, AlphaScreen, 2 h; AID 504332; Potency, µM (highest dose often 102 µM), without a hit: at the top dose activity, negative = inhibition, usual class: inhibitors; 8.8% of 350,000 active; also: potency is read from the fitted curve at half-maximal effect; % is scaled to controls: 0 for no effect and ±100 for the full control effect; nearly all actives have a fitted effect of over 75% in size
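Enzyme 20 nM + cpd, 15 min RT; add b-H3K9 pep 500 nM / SAM 20 uM; 2 h RT; anti-H3K9me1 Ab 0.5 ug/mL + SA donor / anti-rabbit acceptor beads 20 ug/mL each, 10 min; AlphaScreen read.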
BAZ2B block: blocks human BAZ2B | Q9UIF8 | AlphaScreen BAZ2B-H3K14Ac peptide displacement | Potency, µM (titrated, usually from 114 µM), inactives show top-dose activity change, negative = inhibition, usual class: inhibitors | 4.4% of 360,000 active; also: potency is read from the fitted curve at half-maximal effect; % is scaled to controls: 0 for no effect and ±100 for the full control effect; nearly all actives have a fitted effect of over 60% in size
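Protein-peptide AlphaScreen: BAZ2B 50 nM, b-H3K14Ac 50 nM, 1x PBS pH 7.4 + 0.01% Tween-20. Preincubation 30 min RT; cpd 30 min RT (top 110 uM); beads 20 min RT, light-protected.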
Starred values were filed as active, the others as inactive; ? = inconclusive; nt = not tested or not shown; ! = repeats disagree; [ ] = dose if it differs, or a comment. Unless noted, calls follow the shape of the dose curve; as a rule, active = well fitted inhibition curve with a large enough effect; inconclusive = small, poorly fitted or top-dose-only effect; inactive = no such curve, though single readings can be large or run the other way.

SMILES | HP1b binding inh | CtBP-E1A inh | JMJD2A Tudor inh | Six1-Eya2 inh | G9a block | BAZ2B block
c1ccc2c(CN3CCN(C4CCCCC4)CC3)c[nH]c2c1 | ? | -13 | ? | -17 | 50µM* | 50µM*
CCn1c(NN=O)nc2ccccc21 | -21% | ? | 89µM* | ? | ? | 56µM*
c1ccc2c(CN3CCCCCCC3)c[nH]c2c1 | -9% | -11 | 28µM* | -2 | ? | -5%
CN1CCN(c2ccc([N+](=O)[O-])c(N3CCCCC3)c2)CC1 | 26% | 0 | -33% | -7 | 56µM* | ?
CS(=O)(=O)N1CCC2(CCCN(Cc3ccncc3)C2)CC1 | nt | nt | nt | nt | 9%[12.7 µM] | nt
CN1CCN(c2ccc([N+](=O)[O-])c(NCC3CCCO3)c2)CC1 (stereo not drawn) | -7% | 11 | -23% | -11 | 28µM* | 6%
Cc1cc(-c2cc(C)c(N)c(C)c2)cc(C)c1N | ? | -25 | 50µM* | -5 | nt | nt
O=C(Nc1nnc(SCc2ccccc2Cl)s1)C1COc2ccccc2O1 (stereo not drawn) | 45% | -1 | -11% | -2 | -8%[59 µM] | -6%
O=C1NC(=O)N(Cc2ccc(F)cc2)C(=O)/C1=C\c1ccc([N+](=O)[O-])s1 | ? | -10 | 20µM* | ? | 6.3µM* | 35µM*
Cc1[nH]nc2ccc(-c3cncc(OC[C@@H](N)Cc4c[nH]c5ccccc45)c3)cc12 | -36% | ? | 35µM* | -26 | nt | nt
CCOc1cc2c(cc1OCC)-n1cccc1C(c1cccc(OCC)c1O)NC2 (stereo not drawn) | ? | -25 | 45µM* | -6 | 45µM* | ?
C=C(C)CSc1nnc([C@@H](N)Cc2c[nH]c3ccccc23)o1 | 41% | 2 | -33% | -2 | nt | -28%
COc1ccc2c3c1O[C@H]1[C@@H](O)C=C[C@H]4C(C2)NCCC341 (stereo partly drawn) | nt | nt | nt | nt | 13%[59 µM] | nt
CN1CC[C@@]2(CCCN(C(=O)Oc3ccccc3)C2)C1 | nt | nt | nt | nt | -3%[12.7 µM] | nt
CCOC(=O)c1ccc(N2C(=O)CC(N3CC=C(c4ccc(F)cc4)CC3)C2=O)cc1 (stereo not drawn) | 1% | -4 | -34% | -11 | 3.2µM* | 8%
Cc1ccc(NC(=O)C2C3CCCC2C3c2ccccc2)c(C)c1 (stereo not drawn) | 41% | 0 | -8% | 31 | ? | -7%
O=C(COc1ccc(Cl)cc1)N1CCN(C2CCCC2)CC1 | ? | 8 | 20µM* | -2 | 8.9µM* | 50µM*
CCCOC(=O)c1cc2c(cn1)[nH]c1ccccc12 | nt | nt | nt | nt | 14%[59 µM] | nt
CC1(C)S[C@@H]2[C@H](N)C(=O)N2C1C(=O)O (stereo partly drawn) | nt | nt | nt | nt | 20%[5.15 µM] | nt
c1cc(CN2CCC3(CCNCC3)CC2)ccn1 | nt | nt | nt | nt | -15%[12.7 µM] | nt
Cc1o[nH]c(=O)c1CC(N)C(=O)O (stereo not drawn) | nt | nt | nt | nt | 21µM*! | nt
O=C1CC(N2CC=C(c3ccc(F)cc3)CC2)C(=O)N1c1ccc(F)cc1 (stereo not drawn) | 31% | -7 | ? | -2 | 25µM* | -12%
COc1cc(/C=N/Nc2ccc(S(N)(=O)=O)cc2)cc(OC)c1OC | ? | -2 | ? | ? | -36% | -16%
O=C1CC2(CCCC2)CC(=O)N1CCCCN1CCN(c2ncccn2)CC1 | 40% | -1 | -3% | 2 | 13µM*! | -2%
CC(C)(N)Cc1ccc(Cl)cc1 | nt | nt | nt | nt | 12%[59 µM] | nt
SMILES | HP1b binding inh | CtBP-E1A inh | JMJD2A Tudor inh | Six1-Eya2 inh | G9a block | BAZ2B block
CC1CCC(N2CCN(C(=O)COc3ccccc3)CC2)CC1 (stereo not drawn) | -18% | -3 | 4µM* | -2 | 11µM* | 50µM*
Cc1[nH]c2ccccc2c1CN1CCCCC1 | 3% | -1 | -13% | -9 | nt | nt
CC(=O)OC1CC(OC(C)=O)[C@]2(C)C(CC(OC(C)=O)[C@]3(C)C2CC[C@@]2(C)C(c4ccoc4)C(=O)C4O[C@]432)C1(C)C (stereo partly drawn) | nt | nt | nt | nt | -41%[2.33 µM] | nt
CC(C)Oc1ccc(C(=O)Nc2ccc3c(c2)CCCN3C(=O)c2cccs2)cc1 | -15% | nt | ? | nt | -15%[59 µM] | -14%
NC(=O)c1ccc(OCCC(O)N2CC=C(c3ccc(F)cc3)CC2)cc1 (stereo not drawn) | 30% | -25 | -20% | 5 | 2%[59 µM] | 9%
Cc1ccc(/C=C2\C(=O)NC(=O)N(CC3CCCO3)C2=O)s1 (stereo not drawn) | 27% | 0 | -23% | 3 | ? | ?
CCC1Nc2ncnc(N3CCN(c4ccccn4)CC3)c2N(Cc2ccc(Br)cc2)C1=O (stereo not drawn) | 1% | -16 | 79µM* | -7 | nt | nt
COc1ccc(C(=O)O)cc1OC | 20% | 7 | -7% | 3 | -58%[2.33 µM] | nt
CC(C)=CCSc1nnc([C@@H](N)Cc2c[nH]c3ccccc23)o1 | ? | -5 | ? | -6 | 3.5µM* | -8%
O=C(Oc1ccccc1)c1ccccc1C(=O)Oc1ccccc1 | 170% | 34 | 102% | 29 | nt | nt
CCN1C[C@@]2(COC)[C@H]3[C@@H](OC)[C@H]4C1[C@@]3([C@H](OC)C[C@@H]2O)[C@H]1C[C@@]2(O)[C@@H](OC(=O)c3ccccc3)[C@@H]1[C@@]4(OC(C)=O)[C@H](O)[C@@H]2OC | nt | nt | nt | nt | 11%[21.5 µM] | nt
COC(=O)c1nc(-c2ccc3c(n2)C(=O)C(N)=C(OC)C3=O)c(N)c(-c2ccc(OC)c(OC)c2O)c1C | -4% | -19 | -31% | 12 | 10µM* | ?
C[C@H](CO)N1C[C@H](C)[C@@H](CN(C)C(=O)Nc2ccc(C(F)(F)F)cc2)Oc2c(NS(=O)(=O)c3cccs3)cccc2C1=O | 39% | 3 | -7% | 4 | nt | nt
O=C(O)c1cc[c]([Hg][Cl])cc1 | ? | ? | 0.89µM* | -4 | 1µM*! | 1.3µM*
COc1ccc(CN2C(=O)NC(=O)/C(=C/c3ccc([N+](=O)[O-])s3)C2=O)cc1 | 28µM* | ? | 22µM* | ? | 8.9µM* | 25µM*
O=C(COc1ccc(Cl)cc1)N1CCN(Cc2ccccc2)CC1 | 21% | 9 | -5% | -1 | 5%[59 µM] | -5%
COc1ccc2c3c1OC1C(O)C=CC4C(C2)[N+](C)(C)CCC341 (stereo not drawn) | ? | nt | 16µM* | 0 | 7.9µM* | 22µM*
Ic1c(C2=CCCCC2)[se]c2ccccc12 | nt | nt | nt | nt | 19% | nt
NC[C@@H]1O[C@H](O[C@H]2[C@H](O)[C@@H](O[C@H]3[C@H](O)[C@H](N)C[C@H](N)[C@H]3O[C@@H]3O[C@H](CO)[C@@H](O)[C@H](O)[C@@H]3N)O[C@H]2CO)[C@@H](N)[C@H](O)[C@@H]1O | nt | nt | nt | nt | 29%[21.5 µM] | nt
